Screens from PubChem BioAssay.
Sm TGR block: S. mansoni TGR enzyme inhibition; purified TGR, DTNB reduction, TNB absorbance 405 nm; Potency, µM (top dose mostly 114 µM), for the others: top-dose activity change, negative = inhibition, hits mostly inhibitors; Q962Y6; AID 485364; 360,000 compounds, 3% hits; note: nearly all actives have a fitted effect of over 60% in size
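First, TGR (20 nM dispensed) and NADPH were mixed with compound. Second, a 15 min room-temperature incubation followed. Third, further NADPH and then DTNB were added to start the reaction. Finally, TNB absorbance was monitored kinetically.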
AmpC inh detg: AmpC beta-lactamase inhibition with detergent present; AmpC hydrolysis of nitrocefin, absorbance 480 nm, 0.01% Triton; Potency, µM (highest dose often 114 µM), without a hit: top-dose activity change, negative = inhibition, most hits filed as inhibitors; AID 485294; P00811; 370,000 compounds, 0.041% hits;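 note: 0% = no-compound wells and -100% = no-enzyme wells; nearly all actives have a fitted effect of over 25% in size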
Target sequence (P00811 whole entry, looked up): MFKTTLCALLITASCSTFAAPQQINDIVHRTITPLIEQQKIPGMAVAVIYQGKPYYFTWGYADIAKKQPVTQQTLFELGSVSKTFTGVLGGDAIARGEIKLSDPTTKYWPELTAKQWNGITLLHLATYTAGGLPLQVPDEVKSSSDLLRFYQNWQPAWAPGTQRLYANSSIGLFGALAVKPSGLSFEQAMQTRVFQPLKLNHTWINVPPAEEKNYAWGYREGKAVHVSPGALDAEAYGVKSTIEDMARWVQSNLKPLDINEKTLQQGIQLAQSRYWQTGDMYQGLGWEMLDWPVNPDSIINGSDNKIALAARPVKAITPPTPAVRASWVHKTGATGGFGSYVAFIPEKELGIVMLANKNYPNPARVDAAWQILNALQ
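AmpC (5.3 nM in the dispensed reagent) in 20 mM phosphate pH 7.0 with 0.01% (detergent screen) or 0.0001% Triton X-100 was preincubated with compounds for 15 min at room temperature. Nitrocefin was then added from an 800 uM solution, and hydrolysis was followed at 480 nm.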
AmpC no deterg: inhibitors of E. coli AmpC beta-lactamase without detergent; P00811; AmpC nitrocefin hydrolysis, absorbance 480 nm, 0.0001% Triton; Potency, µM (series often up to 57.1 µM), for inactives: at the top dose activity change, negative = inhibition, usual class: inhibitors; 330,000 compounds, 0.52% hits; AID 485341;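 note: plate controls were no compound for no effect and no enzyme for full effect; nearly all actives have a fitted effect of over 20% in size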
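AmpC (5.3 nM in the dispensed reagent) in 20 mM phosphate pH 7.0 with 0.01% (detergent screen) or 0.0001% Triton X-100 was preincubated with compounds for 15 min at room temperature. Nitrocefin was then added from an 800 uM solution, and hydrolysis was followed at 480 nm.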
An asterisk follows results filed as active; ? = inconclusive; / = no result shown; [ ] = another dose, or the depositor's remark. Shown are actives, neighbours in structure and some others; about 3.3% of the full set was active somewhere. Calls come from the whole dose curve; as a rule, active = well fitted curve in the direction sought with a large enough effect; inconclusive = small, poorly fitted or top-dose-only effect, or another doubt; inactive = no such curve, though single readings can be large; an effect the other way counts as inactive or inconclusive. Unless noted, % is set by controls: 0 for no effect and ±100 for the full control effect; potency is the fitted concentration of half-maximal effect.

SMILES | Sm TGR block | AmpC inh detg | AmpC no deterg
COc1ccccc1NC(=O)N1CCN(Cc2nc3ccc(C)cc3o2)CC1 | -16% | 0% | /
O=C(NCc1ccco1)c1ccc(CS(=O)Cc2ccc(Cl)cc2)o1 (configuration not stated) | -35% | 0% | 3%
COc1ccc(C2CC(=O)N3CN(c4ccccc4F)CSC3=C2C#N)cc1OC (configuration not stated) | ? | ? | -20%
O=C(Nc1nnc(C2CC2)s1)C1Cc2ccccc2CN1C(=O)c1ccco1 (configuration not stated) | 13µM* | -1% | -31%[11.4 µM]
CC[C@H](C)/C=C(C)/C=C/C(=O)Cc1cc(O)c(C)c(O)c1C=O | 28µM* | 0% | -33%
N#CCCN(C(=O)COC(=O)CCC(=O)c1ccc(F)cc1)c1ccccc1 | 40µM* | 2% | 24%
O=C(/C=C/c1cccc(Br)c1)NCc1ccncc1 | 3% | -2% | -42%
COCCN(C(=O)CC1C(=O)NCCN1Cc1ccc(-c2ccccc2)cc1)C(C)C (configuration not stated) | 40µM* | 5% | 176%
CC(=O)Nc1sc2c(c1C(c1ccccn1)N1CCCC1)CCCC2 (configuration not stated) | -2% | 3% | 20%
Cc1scc(C(=O)N/N=C/c2ccc(Cl)s2)c1C | 1% | -4% | -25%
N#Cc1c(-c2ccccc2)cc(-c2ccc3c(c2)OCO3)[nH]c1=O | -1% | ? | -6%
N#CC1=C(N)SC(N)=C(C#N)C1c1cccc(Oc2ccccc2)c1 | ? | -4% | 25µM*
CCCN(C(=O)C(C)Oc1cccc(Cl)c1)c1c(N)n(Cc2ccccc2)c(=O)[nH]c1=O (configuration not stated) | 2% | -10% | -13%
O=C(O)CCNC(=O)c1ccc(NC(=O)Cc2ccc(Cl)cc2)cc1 | 3% | 1% | -9%
CN(C)C(=S)Nc1ccc(N2CCOCC2)cc1 | -2% | -4% | 2%
COc1ccc(C)cc1NC(=O)C1CCN(S(=O)(=O)c2ccc3[nH]c(=O)oc3c2)CC1 | 2% | ? | /
CC(=O)c1ccc(-n2c(C)ccc2-c2ccccc2)cc1 | -32% | ? | -15%
CC(=O)N1C(=O)/C(=C2\SC(=S)N(NS(=O)(=O)c3ccc(C)cc3)C2=O)c2ccccc21 | 2.5µM* | -5% | -45%
CC(=O)c1cc(O)c2ccccc2c1O | 8.9µM* | -12% | -38%
Fc1ccc(-c2csc(Nc3ccccn3)n2)cc1 | -1% | -1% | -35%
OCCC1CN(Cc2ccc3cc(Cl)ccc3n2)CCN1Cc1ccsc1 (configuration not stated) | 35µM* | 1% | 119%
COc1ccccc1CN(C)C(C)C(=O)Nc1cccc(C(C)=O)c1 (configuration not stated) | -5% | -16% | -13%
Cc1cccc(NC(=S)NC(=O)/C=C/c2ccco2)c1 | / | 4% | -41%
CCc1nc2oc3cc(OC)ccc3c(=O)c2c(=O)n1Cc1ccco1 | 28µM* | -1% | -16%
Cc1ccc(NC(=O)Cn2c(=O)n(-c3ccc(C)cc3)c(=O)c3c2cnn3C)cc1 | -2% | -1% | /
SMILES | Sm TGR block | AmpC inh detg | AmpC no deterg
CN(c1ccccc1)S(=O)(=O)c1cccc(NC(=O)c2ccc(=O)[nH]c2)c1 | -2% | -5% | -27%
Cc1ccc(CNC(=O)C(=O)NCC(c2cccs2)S(=O)(=O)c2cccs2)cc1 (configuration not stated) | 22µM* | 0% | /
O=c1cc(CSc2ccc(Cl)cc2)[nH]c2[nH]n(-c3ccccc3)c(=O)c12 | 45µM* | 3% | -52%
C#CCNC(=O)C1=C[C@@H](C(C)(C)C)C[C@@H](OCc2ccc(CO)cc2)O1 | 35µM* | 6% | 47%
Cc1cn2c(=O)cc(COc3ccc(NC(=O)COc4ccccc4)cc3)nc2s1 | -8% | -9% | /
COc1ccc(CCNC(=O)CN(c2cc(OC)ccc2OC)S(=O)(=O)c2ccccc2)cc1 | 0% | -7% | 47%
O=C(NC(=S)NCc1ccccc1)c1cccs1 | 79µM* | -5% | -40%
O=C(CNc1ccc(Br)cc1)c1ccc(O)cc1 | -8% | 3% | -34%
CN(CCc1ccccn1)C(=O)CC1C(=O)NCCN1Cc1ccc(-c2ccccc2)cc1 (configuration not stated) | 0% | -2% | 185%
CCN(CC(=O)Nc1cc(Cl)ccc1C)C(=O)CCOc1ccccc1C | 35µM* | ? | -12%
N=C1SC(c2ccccc2)C(=O)N1c1ncc(Cc2ccccc2Cl)s1 (configuration not stated) | -11% | -12% | 16µM*
Cc1ccc(C(=O)C[n+]2cccc3ccccc32)cc1 | 0% | 0% | 0.16µM*
CN1C(=O)Cc2cc(S(=O)(=O)CCC(=O)N3CCN(c4ccccc4F)CC3)ccc21 | -21% | 1% | /
Nc1ccc(Cl)cc1C(=O)c1ccccc1 | 14% | 1% | -28%
CC1(C(=O)NC2CCCCC2)Cc2ccccc2C(=O)N1Cc1ccccc1Cl (configuration not stated) | -7% | -5% | /
CCOC(=O)c1c(Nc2ccccc2)nnc(-c2ccccc2)c1-c1ccccc1 | 4% | 5% | /
CC1=C(C#N)C(NC(=O)c2ccccc2)(C(F)(F)F)C(=O)N1 (configuration not stated) | 0% | 8% | /
O=C(CCCC(=O)OCC(F)(F)C(F)F)Nc1ccccc1F | -1% | -3% | -42%
CC(C)(C)c1ccc(S(=O)(=O)N2CCN(Cc3cc4c(cc3O)OCO4)CC2)cc1 | 2.8µM* | ? | -30%
CN(c1ccccc1)S(=O)(=O)c1ccc(C(=O)OCC(=O)NCc2ccco2)cc1 | 25µM* | ? | -32%
CN(Cc1ccccc1)C(=O)c1ccccc1NC(=O)c1ccco1 | -12% | -5% | 4%
CC(=O)Nc1cc(OC(C)=O)c2nonc2c1OC(C)=O | 8.9µM* | ? | -14%
CCOC(=O)C1=C(C)Nc2ccccc2S1 | -10% | -5% | -30%
C=CC(=O)NN(C)c1ncc(C(F)(F)F)cc1Cl | / | 0% | -13%
Cc1ccc(-c2noc(-c3ccc(N4CCN(C)CC4)c([N+](=O)[O-])c3)n2)cc1 | -5% | 22% | /
SMILES | Sm TGR block | AmpC inh detg | AmpC no deterg
CC(=O)C(Cc1ccccc1)NC(=O)CCl (configuration not stated) | ? | -3% | 42%
Cc1ccc(Sc2c([N+](=O)[O-])ncn2C)cc1 | ? | -12% | -19%
Cc1oc(-c2ccc(Cl)cc2)nc1CS(=O)CC(=O)NCCN1CCCC1 (configuration not stated) | 2% | -13% | 50%
O=C1c2ccccc2NC(c2cccc(O)c2)N1Cc1ccco1 (configuration not stated) | 32µM* | 12% | -30%
CC(C)N(CCNS(=O)(=O)c1ccc(Cl)cc1)C(C)C | 0% | 1% | -8%
CCOc1ccc(NC(=S)NC(=O)c2ccco2)cc1 | 13µM* | -4% | -11%
COc1cccc(N2CCN(c3nc4ccc(C(=O)c5ccccc5)cc4n4c(C)nnc34)CC2)c1 | 10% | 1% | /
O=c1c2cn[nH]c2nc(SCc2c(F)cccc2F)n1-c1ccc(Cl)cc1 | 4% | 9% | 8%
Cc1nn2c(NCc3ccccn3)c3c(nc2c1-c1ccccc1)CCC3 | 25µM* | -16% | 0%
CCOC(=O)/C=C(\C)Sc1cc(=O)oc2ccccc12 | 22µM* | 0% | -23%
CCOC(=O)C1=C(C)c2ccccc2OC1(C(=O)OCC)C(C)C (configuration not stated) | / | / | 23%
